Structures are written as SMILES.

For experiment [1], the system named is Vero E6 infected with SARS-CoV-2. Put plainly: morphology score (similarity to uninfected cells); higher = more like uninfected cells. The conditions noted are these: 24 h.
For experiment [2] the test system is unchanged. As to the kind of experiment: SARS-CoV-2 infection rate relative to infected DMSO; higher = more infection, active = 60 or less. The conditions noted are these: 24 h.

For the compound `COc1ccc(C(CN(C)C)C2(O)CCCCC2)cc1` (stereo unspecified) [venlafaxine] (10 µM), in experiment [1], the morphology score is 0.00722. The SARS-CoV-2 infection rate in experiment [2] is 110% (inactive).

Take `Cn1cnc2c(F)c(Nc3ccc(Br)cc3F)c(C(=O)NOCCO)cc21` [binimetinib] (0.833333 µM): the morphology score in experiment [1] is -0.00339. The SARS-CoV-2 infection rate in experiment [2] is 110% (inactive).

Compound `CC(=O)Oc1cccc(C(=O)O)c1OC(C)=O` [dipyrocetyl] (10 µM) returned a morphology score in experiment [1] of 0.209. Further, the SARS-CoV-2 infection rate in experiment [2] was 85% (inactive).

On to `CC[C@H](CO)Nc1nc(NCc2ccccc2)c2ncn(C(C)C)c2n1` [roscovitine] (10 µM), for which the morphology score in experiment [1] was -0.0602. In addition, the SARS-CoV-2 infection rate in experiment [2] was 96% (inactive).

On to `CCCOc1ccc(S(=O)(=O)N2CCN(CCO)CC2)cc1-c1nc2c(CCC)cn(CC)c2c(=O)[nH]1` [mirodenafil] (10 µM), for which the morphology score in experiment [1] was determined as 0.127. Moreover, the SARS-CoV-2 infection rate in experiment [2] was 95.5% (inactive).

Take `O=C1CN(/N=C/c2ccc(-c3ccc([N+](=O)[O-])cc3)o2)C(=O)N1` [dantrolene] (10 µM): in experiment [1], the morphology score amounted to 0.0672. The SARS-CoV-2 infection rate in experiment [2] was 110% (inactive).

Regarding `O=C(O)c1cn(C2CC2)c2cc(N3CCNCC3)c(F)cc2c1=O` [ciprofloxacin] (10 µM), the morphology score in experiment [1] was 0.046. In addition, the SARS-CoV-2 infection rate in experiment [2] is 106% (inactive).

`CC(C)c1nc(N(C)S(C)(=O)=O)nc(-c2ccc(F)cc2)c1/C=C/[C@@H](O)C[C@@H](O)CC(=O)O` [rosuvastatin] (0.833333 µM) displayed a morphology score in experiment [1] of 0.322. For the same compound, the SARS-CoV-2 infection rate in experiment [2] was 99% (inactive).

Turning to `CCCC(=O)O[C@]1(C(=O)CCl)[C@@H](C)C[C@H]2[C@@H]3CCC4=CC(=O)C=C[C@]4(C)[C@@]3(F)C(=O)C[C@@]21C` [clobetasone-butyrate] (10 µM), in experiment [1], the morphology score was determined as 0.344. Besides, the SARS-CoV-2 infection rate in experiment [2] was 96% (inactive).

`CCCCc1ccc(NS(=O)(=O)c2ccc(F)cc2)cc1` (10 µM) yielded a morphology score in experiment [1] of 0.122. Further, the SARS-CoV-2 infection rate in experiment [2] was 102% (inactive).

Consider `CCS(=O)(=O)CCn1c([N+](=O)[O-])cnc1C` [tinidazole] (10 µM), for which the morphology score in experiment [1] is 0.142. Besides, the SARS-CoV-2 infection rate in experiment [2] was 108% (inactive).

`CO/N=C1/C[C@@H](C(=O)NC[C@@H](O)c2ccccc2)N(C(=O)c2ccc(-c3ccccc3C)cc2)C1` [OT-R-antagonist-1] (10 µM): the morphology score in experiment [1] was 0.118. For the same compound, the SARS-CoV-2 infection rate in experiment [2] was 98.5% (inactive).

On to `C=CCn1c(=O)c2cnc(Nc3ccc(N4CCN(C)CC4)cc3)nc2n1-c1cccc(C(C)(C)O)n1` (10 µM), for which the morphology score in experiment [1] is -0.0169. The SARS-CoV-2 infection rate in experiment [2] is 96% (inactive).

The compound `Cn1ccc2cc3c(cc21)CCN3C(=O)Nc1cccnc1` (10 µM) came in with a morphology score in experiment [1] of 0.204. For the same compound, the SARS-CoV-2 infection rate in experiment [2] was 99% (inactive).

`CC(C)c1nc(CN(C)C(=O)N[C@H](C(=O)N[C@@H](Cc2ccccc2)C[C@H](O)[C@H](Cc2ccccc2)NC(=O)OCc2cncs2)C(C)C)cs1` [Ritonavir] (10 µM) registered a morphology score in experiment [1] of 0.0318. In experiment [2], the SARS-CoV-2 infection rate is 95% (inactive).

Turning to `CN(C)CCC(c1ccc(Br)cc1)c1ccccn1` (stereo unspecified) [brompheniramine] (10 µM), the morphology score in experiment [1] is -0.0213. In experiment [2], the SARS-CoV-2 infection rate is 106% (inactive).

Compound `C[C@H]1O[C@H](O[C@H]2[C@H](O)[C@@H](O)[C@@H](O[C@H]3[C@H](O)[C@@H](O)C(O)O[C@@H]3CO)O[C@@H]2CO)[C@H](O)[C@@H](O)[C@@H]1N[C@H]1C=C(CO)[C@@H](O)[C@H](O)[C@H]1O` (stereo partly specified) [acarbose] (10 µM) registered a morphology score in experiment [1] of 0.085. Further, in experiment [2], the SARS-CoV-2 infection rate is 100% (inactive).

Take `CC(=O)O[C@H]1C[C@@]2(C)[C@@H](C[C@@H](O)[C@H]3[C@@]4(C)CC[C@@H](O)[C@@H](C)[C@@H]4CC[C@@]32C)/C1=C(\CCC=C(C)C)C(=O)O` [fusidic-acid] (10 µM): in experiment [1], the morphology score is 0.063. Further, the SARS-CoV-2 infection rate in experiment [2] is 98% (inactive).

In experiment [1], `CC(O)(C(=O)Nc1ccc(S(=O)(=O)c2ccccc2)cc1)C(F)(F)F` (stereo unspecified) (10 µM) gave a morphology score of 0.347. In addition, the SARS-CoV-2 infection rate in experiment [2] is 78% (inactive).

As to `Cc1cccc(/C=N/Nc2cc(N3CCOCC3)n3nc(-c4ccncc4)cc3n2)c1` (10 µM), in experiment [1], the morphology score was 0.261. For the same compound, the SARS-CoV-2 infection rate in experiment [2] is 50.5% (active).

`C[C@H](Nc1cc(-c2cnn(C)c2)cc(Nc2cnccn2)n1)c1ccc(F)cc1` (0.833333 µM): the morphology score in experiment [1] is -0.112. Moreover, the SARS-CoV-2 infection rate in experiment [2] is 114% (inactive).

Take `COc1cc2c(cc1OC)[C@@H](Cc1cc(OC)c(OC)c(OC)c1)[N+](C)(CCCOC(=O)CC/C=C/CCC(=O)OCCC[N+]1(C)CCc3cc(OC)c(OC)cc3[C@H]1Cc1cc(OC)c(OC)c(OC)c1)CC2` (stereo partly specified) [mivacurium] (10 µM): the morphology score in experiment [1] is -0.0909. The SARS-CoV-2 infection rate in experiment [2] was 104% (inactive).

As to `O=C(N[C@H]1CN2CCC1CC2)c1cc2cccc(Cl)c2s1` (10 µM), the morphology score in experiment [1] amounted to 0.352. The SARS-CoV-2 infection rate in experiment [2] is 86.5% (inactive).

Compound `C[C@@H]1CC[C@@]2(OC1)O[C@H]1C[C@H]3[C@@H]4CC=C5C[C@@H](O[C@@H]6O[C@H](CO)[C@@H](O[C@@H]7O[C@@H](C)[C@H](O)[C@@H](O)[C@H]7O)[C@H](O)[C@H]6O[C@@H]6O[C@@H](C)[C@H](O)[C@@H](O)[C@H]6O)CC[C@]5(C)[C@H]4CC[C@]3(C)[C@H]1[C@@H]2C` [dioscin] (10 µM) yielded a morphology score in experiment [1] of 0.0193. Also, in experiment [2], the SARS-CoV-2 infection rate is 101% (inactive).

`N[C@@H](Cc1ccc(Cl)cc1)C(=O)O` (racemic) [fenclonine-(+/-)] (10 µM): the morphology score in experiment [1] was determined as 0.00322. Further, in experiment [2], the SARS-CoV-2 infection rate is 109% (inactive).

With `CCOC(=O)c1ccccc1OC(N)=O` [ethyl-2-(carbamoyloxy)benzoate] (10 µM), the morphology score in experiment [1] is -0.102. The SARS-CoV-2 infection rate in experiment [2] is 108% (inactive).

Turning to `NC[C@H]1O[C@H](O[C@H]2[C@H](O)[C@@H](O[C@H]3O[C@H](CO)[C@@H](O)[C@H](N)[C@H]3O)[C@H](N)C[C@@H]2N)[C@H](N)C[C@@H]1O` [tobramycin] (10 µM), the morphology score in experiment [1] was found to be 0.095. Also, in experiment [2], the SARS-CoV-2 infection rate is 113% (inactive).

On to `C/C=C(/C)C(=O)O[C@H]1[C@H](OC(C)=O)[C@@]2(CO)C(CC1(C)C)C1=CCC3[C@@]4(C)CCC(O[C@@H]5O[C@H](C(=O)O)[C@@H](O[C@@H]6O[C@H](CO)[C@@H](O)[C@H](O)[C@H]6O)[C@H](O)[C@H]5O[C@@H]5O[C@H](CO)[C@@H](O)[C@H](O)[C@H]5O)[C@](C)(CO)C4CC[C@@]3(C)[C@]1(C)C[C@H]2O.C/C=C(\C)C(=O)O[C@H]1[C@H](OC(C)=O)[C@@]2(CO)C(CC1(C)C)C1=CCC3[C@@]4(C)CCC(O[C@@H]5O[C@H](C(=O)O)[C@@H](O[C@@H]6O[C@H](CO)[C@@H](O)[C@H](O)[C@H]6O)[C@H](O)[C@H]5O[C@@H]5O[C@H](CO)[C@@H](O)[C@H](O)[C@H]5O)[C@](C)(CO)C4CC[C@@]3(C)[C@]1(C)C[C@H]2O` (stereo partly specified) [escin] (0.833333 µM), for which, in experiment [1], the morphology score was -0.0809. In addition, in experiment [2], the SARS-CoV-2 infection rate was 118% (inactive).

For the origin of these results see the supplement of paper PMC13380429.
